Screening data: PubChem BioAssay, several laboratories
Mtb hypoxia rep = inhibitors of hypoxia-regulated fluorescent reporter in Mycobacterium tuberculosis; M. tuberculosis hypoxia-regulated fluorescent reporter, fluorescence; AID 1159583; 0.1% of 300,000 active; fluorescence inhibition, % (test concentration not listed); in the data active = fluorescence inhibition mostly above about 23%, no sharp cut-off; inactive = mostly below about 17%
FadD28 FP inh = blocks FadD28 binding to the bisubstrate probe | fluorescence polarization | inhibition, % at 12.5 µM | 0.22% of 360,000 active | AID 588549; in the data active = inhibition above about 8.5%, passing the limit was not always enough
Mtb BioA inh = BioA (M. tuberculosis) enzyme inhibition; purified M. tuberculosis BioA enzyme, plate reader; inhibition, % at 9.99 µM; 0.096% of 360,000 active; AID 602481; in the data active = inhibition above about 40%
GDH-TPI counter-1 = inhibits GDH-TPI coupling enzymes, artifact for Mtb FBA screen | GDH-TPI coupled enzyme counterscreen, NADH absorbance | inhibition, % at 4.8 µM | 1.2% of 360,000 active; in the data active = inhibition above about 30%
Mtb FBA inh = Mtb fructose-bisphosphate aldolase inhibition | purified M. tuberculosis FBA, fluorescence read-out | inhibition, % at 1 µM | AID 588726 | P9WQA3 | 2.3% of 360,000 active
Target sequence (P9WQA3 whole entry, looked up): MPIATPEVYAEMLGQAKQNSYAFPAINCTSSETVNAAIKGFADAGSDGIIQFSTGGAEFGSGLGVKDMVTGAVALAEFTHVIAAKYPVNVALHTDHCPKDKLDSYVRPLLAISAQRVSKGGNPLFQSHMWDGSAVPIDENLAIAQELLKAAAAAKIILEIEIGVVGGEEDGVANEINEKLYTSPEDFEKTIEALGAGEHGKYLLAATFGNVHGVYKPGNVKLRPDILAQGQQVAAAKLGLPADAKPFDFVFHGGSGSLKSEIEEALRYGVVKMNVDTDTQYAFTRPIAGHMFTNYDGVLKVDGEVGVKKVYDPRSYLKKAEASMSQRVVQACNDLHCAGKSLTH
Mtb FBA inh conf = confirmation of M. tuberculosis fructose-bisphosphate aldolase inhibitors; shares compounds with Mtb FBA inh; AID 651616; 78% of 5,600 active; purified M. tuberculosis FBA, fluorescence read-out; inhibition, % at 1 µM
GDH-TPI counter-2 = GDH-TPI inhibition counter-screen for FBA inhibitors. inhibition, % at 1 µM. GDH-TPI coupled enzyme counterscreen, fluorescence. shares compounds with Mtb FBA inh. 81% of 5,600 active. AID 652141; in the data active = inhibition above about 10%
GDH-TPI DR = GDH-TPI dose response counter-screen for Mtb FBA; 79% of 170 active; shares compounds with Mtb FBA inh; IC50, µM; GDH-TPI coupled enzyme assay, fluorescence, artifact counterscreen; call rule not given here
Hits are given with their value; n = inactive; x = not tested or not shown; + = active, no number. Rows were chosen to be rich in hits. Some 2.9% of all compounds tested hit in one or more screens of this group. Cut-off read from the data, not from the text of the source, unless noted: active = inhibition above about 27%; inactive = the rest.

SMILES | Mtb hypoxia rep | FadD28 FP inh | Mtb BioA inh | GDH-TPI counter-1 | Mtb FBA inh | Mtb FBA inh conf | GDH-TPI counter-2 | others
CCOc1ccc2oc(C(=O)OCC(=O)NC3CCCC3)c(C)c2c1 | n | n | n | n | 31 | n | n | GDH-TPI DR=6.7
CCn1cc(C(=O)NCc2ccco2)c(=O)c2cc(F)c(N3CCN(C(=O)c4ccco4)CC3)cc21 | x | n | n | n | n | x | x
NC(=O)c1cc2c(s1)-c1cc(Cl)ccc1SC2 | n | n | x | n | n | x | x
COc1ccc2c(=O)c(-c3ccccc3C)c(C)oc2c1 | x | n | n | n | n | x | x
O=S1(=O)N=C(NN=Cc2cccs2)c2ccccc21 | n | x | x | x | x | x | x
COc1cc(-c2cc(=O)c3ccccc3o2)ccc1O | x | n | n | n | n | x | x
O=C(COc1ccc2c(c1)C(=O)CC1(CCCCC1)O2)NCc1ccccn1 | n | n | n | n | 37.5 | 82.2 | 57.7
COc1ccc(-n2c(C)nnc2SCC(=O)NC2CC2)cc1 | x | n | n | n | 92 | 42 | 34
CN(C)/C=N/c1nc2nccc(-c3ccc(Cl)cc3)n2n1 | x | n | x | n | 72.2 | n | n
CNC[C@H]1OCCCC[C@H](C)Oc2ccc(NC(=O)Nc3ccc(F)cc3)cc2C(=O)N([C@H](C)CO)C[C@@H]1C | x | x | n | x | x | x | x
CN(C)CCNC(=O)c1cccc(-c2cnc3c(NC=O)cc(-c4cc(F)c(F)c(F)c4)cn23)c1 | x | n | n | n | n | x | x
CC1(C)Cc2nc(N3CCCC3)c(C#N)cc2CO1 | n | n | x | n | 110.5 | 66.0 | 50.1
N#Cc1ccccc1OCC(=O)OCC(=O)N1CCN(C(=O)c2ccco2)CC1 | n | n | x | n | 74 | 170 | 147
Fc1ccc(-c2cnc(-c3cccs3)o2)cc1 | n | n | n | n | 60.6 | 81.2 | 70.5
COc1ccc2cc(C(N)=O)c(=Nc3ccccc3)oc2c1 | n | n | x | n | 36 | n | n | GDH-TPI DR=n
O=C(NC1CC1)c1cc2ccccc2o1 | n | n | n | n | n | x | x
O=C(C[C@@H]1CC[C@H](NC(=O)Cc2ccccn2)[C@@H](CO)O1)NCCCN1CCOCC1 | x | x | n | x | x | x | x
CCOc1ccc(-c2nnc(-c3cccs3)o2)cc1 | n | n | n | n | 75 | 54 | 46
Cc1ccc(O)c(Nc2c3ccccc3nc3ccccc23)c1 | n | n | n | n | 99.2 | + | +
CN(Cc1ccccc1)c1oc(-c2ccco2)nc1C#N | n | n | n | n | 67.2 | 41.1 | 36.5
COc1cccc(-c2cnc3c(c2)C(=O)N([C@H](C)CO)C[C@@H](C)[C@H](CN(C)Cc2cccnc2)O3)c1 | x | x | n | x | x | x | x
O=c1oc2cc(OCc3ccc([N+](=O)[O-])cc3)ccc2c2c1CCCC2 | n | n | n | n | n | x | x
CC(C)CC#Cc1ccc2c(c1)O[C@@H](CN(C)C(=O)Cc1ccccn1)[C@@H](C)CN([C@H](C)CO)S2(=O)=O | x | x | n | x | x | x | x
COc1ccc(C2Nc3ccccc3C(=O)N2Cc2ccco2)cc1COc1ccc(NC(C)=O)cc1 (stereo not given) | x | n | n | n | 40.6 | n | n
COc1ccc(-c2coc3c(CN4CCOCC4)c(O)ccc3c2=O)cc1 | n | n | n | n | 41 | 63 | 50
SMILES | Mtb hypoxia rep | FadD28 FP inh | Mtb BioA inh | GDH-TPI counter-1 | Mtb FBA inh | Mtb FBA inh conf | GDH-TPI counter-2 | others
COc1ccc(S(=O)(=O)Nc2ccc3c(c2)C(=O)N([C@H](C)CO)C[C@@H](C)[C@@H](CN(C)C(=O)c2ccccc2)OCCCC[C@H](C)O3)cc1 | x | x | n | x | x | x | x
COC(=O)c1cc(COc2ccc3ccc(=O)oc3c2)c(C)o1 | n | n | n | n | 36 | n | n
CN1Cc2c(N3CCOCC3)nc3sc(C#N)c(N)c3c2CC1(C)C | n | n | x | n | 78 | n | n | GDH-TPI DR=1.8
CCCc1c(O)c2ccccc2[nH]c1=O | n | n | n | n | 30 | 50 | 42
CC(C)(O)[C@H](O)COc1c2occc2cc2ccc(=O)oc12 | x | n | n | n | n | x | x
C[C@H]1CN([C@@H](C)CO)C(=O)c2cc(C#Cc3cccnc3)cnc2O[C@@H]1CN(C)C(=O)CC1CC1 | x | x | n | x | x | x | x
Cc1ccc(-n2c(N)c(C#N)c(-c3ccc(Cl)cc3)c(C#N)c2=O)cc1 | x | n | n | n | n | x | x
CC1(C)Cc2c(c(-c3ccco3)nc3sc4c(NCC5CCCO5)ncnc4c23)CO1 (stereo not given) | n | n | x | n | n | x | x
O=C(NCc1ccccn1)c1coc(=O)c(Br)c1 | n | n | n | n | 78 | n | n
CCOc1ccc2oc(-c3ccccc3)c(C(=O)N3CCN(CCO)CC3)c2c1 | x | n | x | n | 42 | 93 | 90
C[C@H](CO)N1C[C@H](C)[C@@H](CN(C)C(=O)c2ccncc2)Oc2cc(C#CC3(O)CCCC3)ccc2S1(=O)=O | x | x | n | x | x | x | x
Cc1c(OCc2nn[nH]n2)ccc2c3c(c(=O)oc12)CCC(C)C3 (stereo not given) | n | n | n | n | 107.1 | + | 154.7
COc1ccc(Cn2c(N)c(C(=O)NCc3ccco3)c3nc4ccccc4nc32)cc1 | n | n | n | n | 61 | 190 | 158
N=c1c(S(=O)(=O)c2ccc(Cl)cc2)cc2c(=O)n3ccccc3nc2n1CCc1ccccc1 | x | n | n | n | n | x | x
CCN1c2ccccc2-c2nc3ccccc3n2C1c1ccncc1 (stereo not given) | n | n | n | n | n | x | x
O=C(O)c1ccc(COc2ccc3c4c(c(=O)oc3c2)CCC4)o1 | n | n | x | n | 34.1 | 95.4 | 63.8
CCOc1cc(C=NNC(=O)Cn2nc([N+](=O)[O-])cc2C)cc(Br)c1OCc1ccccc1F | n | x | x | x | x | x | x
CC(C)NC(=O)Cn1c(SCC(=O)N2CCc3ccccc3C2)nc2ccccc21 | n | n | n | n | n | x | x
COc1ccc(S(=O)(=O)N(C)C[C@H]2Oc3ccc(NC(=O)NC4CCCCC4)cc3C(=O)N([C@H](C)CO)C[C@H]2C)cc1 | x | x | n | x | x | x | x
O=C1NCC(c2ccccc2)OC(=O)C(Cc2ccc(F)cc2)CC=CCC1CC(=O)N(CCO)Cc1ccccc1 (stereo not given) | n | x | x | x | x | x | x
O=c1c(-c2ccccc2)coc2c(CN3CCCC3)c(O)ccc12 | n | n | n | n | 82 | 145 | 123
CCSc1nnc(-c2ccc(S(=O)(=O)N3CCOCC3)cc2)n1C | n | n | x | n | 30 | + | +
Cc1ccnn1-c1ccc(C(=O)NCc2ccccc2CN2CCOCC2)cc1 | n | n | x | n | 58 | + | +
COc1ccccc1-c1cnc2c(c1)C(=O)N([C@H](C)CO)C[C@H](C)[C@@H](CN(C)Cc1ccc(C(=O)O)cc1)O2 | x | x | n | x | x | x | x
C[C@@H]1CCCCO[C@H](CN(C)Cc2ccc(C(=O)O)cc2)[C@@H](C)CN([C@H](C)CO)C(=O)c2cc(NC(=O)Nc3ccc(F)cc3)ccc2O1 | x | x | n | x | x | x | x
COc1cc2sc(-c3ccc(S(C)(=O)=O)cc3)c(C(=O)NCCCCO)c2cc1OC | n | n | n | 31.0 | 45.9 | 45.8 | 30.5
CCc1nc2c(c(=O)[nH]1)C(CC)(CC)Cc1ccccc1-2 | n | n | n | n | n | x | x
CC[C@@]1(O)C(=O)OCc2c1cc1n(c2=O)Cc2cc3c(NC(=O)CN)cccc3nc2-1 | n | n | n | n | 66 | 48 | 36
